# Pol kappa inh-1: DNA polymerase kappa (human) inhibition. purified Pol kappa, fluorescent DNA synthesis assay, 10 min. Potency, µM (top dose mostly 107 µM), for inactives: at the highest dose activity, negative = inhibition, actives largely listed as inhibitors. 0.53% of 400,000 active; further: potency means the concentration at half of the fitted maximal effect; on the % scale 0 is the no-effect control and ±100 the full control effect
# Target sequence (Q9UBT6 whole entry, looked up): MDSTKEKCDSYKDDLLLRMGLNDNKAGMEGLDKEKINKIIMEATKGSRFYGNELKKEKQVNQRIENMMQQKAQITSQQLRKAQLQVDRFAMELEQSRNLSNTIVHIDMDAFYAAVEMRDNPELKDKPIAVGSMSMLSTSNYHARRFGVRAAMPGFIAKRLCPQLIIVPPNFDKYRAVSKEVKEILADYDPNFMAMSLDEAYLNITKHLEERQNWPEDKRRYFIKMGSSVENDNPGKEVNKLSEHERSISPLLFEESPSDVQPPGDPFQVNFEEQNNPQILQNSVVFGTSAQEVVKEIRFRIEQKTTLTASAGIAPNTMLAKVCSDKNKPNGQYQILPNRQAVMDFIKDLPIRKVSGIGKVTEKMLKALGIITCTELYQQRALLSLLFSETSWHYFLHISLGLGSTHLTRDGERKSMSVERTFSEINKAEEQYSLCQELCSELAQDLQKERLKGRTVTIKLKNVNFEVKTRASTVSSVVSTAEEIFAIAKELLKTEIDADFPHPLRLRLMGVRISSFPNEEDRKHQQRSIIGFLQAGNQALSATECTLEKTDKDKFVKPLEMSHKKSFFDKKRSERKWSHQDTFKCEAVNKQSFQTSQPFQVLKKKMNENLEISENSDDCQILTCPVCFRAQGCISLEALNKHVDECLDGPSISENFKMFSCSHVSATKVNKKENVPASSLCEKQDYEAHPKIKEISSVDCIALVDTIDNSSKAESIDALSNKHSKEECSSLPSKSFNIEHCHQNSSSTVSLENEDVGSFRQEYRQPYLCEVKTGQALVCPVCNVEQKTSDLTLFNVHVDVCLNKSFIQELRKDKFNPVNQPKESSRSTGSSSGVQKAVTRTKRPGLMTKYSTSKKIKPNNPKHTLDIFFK
#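 Enzyme at 10 nM met test compounds for 15 min at room temperature. Substrate addition (50 nM final) began the reaction, which was monitored by fluorescence at 0 and 10 min.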
# Pol eta inh-1: DNA polymerase eta (human) inhibition; Q9Y253; recombinant Pol eta, fluorescent DNA replication assay; Potency, µM (titrated, usually from 114 µM), for the others: at the top dose activity change, negative = inhibition, usual class: inhibitors; 1.2% of 390,000 active; AID 588591; further: potency means the concentration at half of the fitted maximal effect; on the % scale 0 is the no-effect control and ±100 the full control effect
#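 Fluorescent replication assay: 50 nM final substrate added after a 15 min room-temperature compound preincubation with 10 nM enzyme. Signal taken at 0 min and again at 10 min.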
# WRN helicase inh: WRN helicase (human) inhibition; Q14191; WRN helicase unwinding, fluorescent forked duplex, kinetic; Potency, µM (series often up to 114 µM), inactives show top-dose activity change, negative = inhibition, usual class: inhibitors; 0.46% of 360,000 active; AID 651768; further: potency means the concentration at half of the fitted maximal effect; on the % scale 0 is the no-effect control and ±100 the full control effect; nearly all actives have a fitted effect of over 55% in size
#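 Primary qHTS, 1536-well format. 20 nM WRN + compound, 15 min RT; start with 100 nM forked fluorophore/quencher duplex, 2 mM ATP (final); kinetic read ex 525/em 598 nm.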
# FEN1 inhibitor: inhibitors of human flap endonuclease 1. Recombinant FEN1 flap cleavage, fluorescence, 15 min. Potency, µM (top dose mostly 114 µM), without a hit: at the top dose activity change, negative = inhibition, hits mostly inhibitors. 0.35% of 390,000 active; further: potency means the concentration at half of the fitted maximal effect; on the % scale 0 is the no-effect control and ±100 the full control effect; nearly all actives have a fitted effect of over 65% in size
#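 In this screen, 50 nM flap DNA substrate was added to 10 nM FEN1 pretreated with compound for 15 min at room temperature; cleavage was followed with reads at 0 and 15 min, and Hill fitting gave concentration–response parameters.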
# POLI inh: DNA polymerase iota (human) inhibition; Potency, µM (series often up to 115 µM), inactives show at the top dose activity, negative = inhibition, most hits filed as inhibitors; 1% of 390,000 active; Q9UNA4; AID 588590; Pol iota fluorescent replication assay, 10 min; further: potency means the concentration at half of the fitted maximal effect
#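 Fluorescent replication assay read twice, at 0 min and 10 min after adding 50 nM (final) substrate. Enzyme (10 nM) and compounds were first incubated 15 min at room temperature; enzyme-free buffer wells were negative controls.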
# Pol beta inh-1: DNA polymerase beta (human) inhibition | 1.3% of 340,000 active | AID 485314 | Pol beta primer extension/strand displacement, fluorescence kinetic | Potency, µM (highest dose often 114 µM), for inactives: top-dose activity change, negative = inhibition, hits mostly inhibitors; further: potency means the concentration at half of the fitted maximal effect; on the % scale 0 is the no-effect control and ±100 the full control effect
#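 10 nM enzyme + cpd, 15 min RT; start with substrate 50 nM final; read 0 min and after 10 min RT. Corrected, normalized data; 4-parameter Hill curve fit.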
# Pol beta inh-2: Inhibitors of human DNA polymerase beta, hit validation; Pol beta primer extension/strand displacement, fluorescence kinetic; 87% of 250 active; shares compounds with Pol beta inh-1; Potency, µM, most hits filed as inhibitors; calls by dose curve; further: potency means the concentration at half of the fitted maximal effect
# Klenow counter: inhibits Klenow fragment polymerase in counter-screen | 250 tested, under 10 active | AID 540300 | activity change, negative = inhibition, % at 57.1 µM | Klenow exo- polymerase counter-screen, fluorescent DNA substrate | shares compounds with Pol beta inh-1
# HIV RT counter: counter-screen for DNA polymerase beta inhibitors: HIV-1 RT inhibition; HIV-1 RT polymerase activity, counter-screen; AID 540301; activity % (negative = inhibition, positive = activation), % at 57.1 µM; 250 tested, under 10 active; shares compounds with Pol beta inh-1
# POLB valid: validation of human DNA polymerase beta inhibitors; inhibition, % at 10 µM; radiolabeled primer extension gel assay, phosphorimager; shares compounds with Pol beta inh-1; 91% of 110 active; AID 540325;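 active means inhibition at 10 µM of 30% or more; inconclusive means no clear call, values can overlap the other calls; inactive means inhibition at 10 µM under 30%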
# BAZ2B inh: confirmation of human BAZ2B bromodomain inhibitors; AID 588809; shares compounds with Pol kappa inh-1; AlphaScreen BAZ2B / biotin-H3K14Ac peptide displacement; Potency, µM, usual class: inhibitors; 100% of 25 active; calls by dose curve
# BAZ2B bead ctr: counter-screen for BAZ2B inhibitors: AlphaScreen signal interference; AID 588859; AlphaScreen biotin-His6 peptide bead counterscreen, signal decrease; 25 tested, under 10 active; shares compounds with Pol kappa inh-1; Potency, µM (series often up to 57.1 µM), for the others: at the highest dose activity change, negative = inhibition, most hits filed as inhibitors;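 active means clear concentration-dependent signal drop in the bead assay lacking the target, so a primary-screen artifact; inconclusive means weak, partial or single-dose response; inactive means no response, so a real primary hit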
# Pol iota confirm: Human Pol iota inhibitor confirmatory assay. shares compounds with Pol kappa inh-1. Pol iota primer extension, TAMRA/BHQ fluorescence. Potency, µM, hits mostly inhibitors. 77% of 1,500 active; further: potency means the concentration at half of the fitted maximal effect
# Pol kappa inh-2: Pol kappa (human) inhibition, cherry-pick confirmation; shares compounds with Pol eta inh-1; 76% of 920 active; AID 720501; purified Pol-kappa, fluorescent strand-displacement substrate; Potency, µM, most hits filed as inhibitors; further: potency means the concentration at half of the fitted maximal effect
# Pol eta inh-2: confirmation of human DNA polymerase eta inhibitors; shares compounds with Pol eta inh-1; Pol eta primer extension, TAMRA/BHQ fluorescence, 10 min; Potency, µM, hits mostly inhibitors; 64% of 2,600 active; further: potency means the concentration at half of the fitted maximal effect
# * = called active by the depositor; ? = inconclusive; / = not tested or not shown; [ ] = another dose, or the depositor's remark. Rows were chosen to be rich in hits. Some 2.4% of all compounds tested hit in one or more screens of this group. Unless noted, the call rests on the fitted dose curve; in most records, active means well fitted curve in the direction sought with a large enough effect; inconclusive means small, poorly fitted or top-dose-only effect, or another doubt; inactive means no such curve, though single readings can be large; an effect the other way counts as inactive or inconclusive.
SMILES,Pol kappa inh-1,Pol eta inh-1,WRN helicase inh,FEN1 inhibitor,POLI inh,Pol beta inh-1,Pol beta inh-2,Klenow counter,HIV RT counter,BAZ2B inh,BAZ2B bead ctr,Pol iota confirm,Pol eta inh-2,others
CCC(=O)Nc1cc(C(=O)O)ccc1S(=O)(=O)c1ccc(C)cc1,?,5.6µM*,?,?,?,10µM*,28*,-26,-14,/,/,60*,19*,
Cc1nc(NC(=O)c2ccccc2)sc1-c1csc(Nc2ccc(C(=O)O)cc2)n1,-26%,18µM*,-9%[11.6 µM],35µM*,?,16%,/,/,/,28*,-17%,42*,43*,Pol kappa inh-2=38*
O=C(COC(=O)c1c2c(nc3ccccc13)/C(=C/c1ccco1)CC2)NC1CCCC1,32µM*,3.5µM*,32µM*,-17%,13µM*,3.2µM*,25*,-28,-5,7.1*,?,13*,17*,POLB valid=99*;Pol kappa inh-2=12*
Oc1c(Br)cc(Br)cc1Br,-7%,-9%,-8%,-5%,1%,/,/,/,/,/,/,/,/,
C=C(C)C(=O)Nc1cccc(C2=NOC3(C2)C[C@H](C(N)=O)N(C(=O)/C=C/C)C3)c1 (some centres undefined),?,8.9µM*,-29%[57.1 µM],9%,?,5µM*,7.1*,3,9,7.1*,-7%,?,19*,
CCOC(=O)Cn1cc(C=C2C(=O)N(C)C(=O)N(C)C2=O)c2ccccc21,71%,-9%,-17%,-14%,31%,8%,/,/,/,/,/,/,/,
CC(C)c1ccc(NC(=O)C2CCC(CNS(=O)(=O)c3ccc4c(c3)CCCC(=O)N4)CC2)cc1 (centres undefined),19%,-12%,/,2%,?,14%,/,/,/,/,/,/,/,
CC12C=CC(=O)C=C1CCC1C2=CCC2(C)C1CC[C@@H]2C(=O)CN1CCN(c2cc(N3CCCC3)nc(N3CCCC3)n2)CC1 (some centres undefined),-15%[60.1 µM],/,/,/,/,/,/,/,/,/,/,/,/,
Cc1cc(/C=C2\C(=O)NC(=O)N(C)C2=O)c(C)n1-c1ccc2c(c1)OCO2,-40%,?,-15%,-2%,?,?,/,/,/,/,/,/,/,
CC(=O)c1cccc(NC(=O)c2noc3c2CSc2ccccc2-3)c1,8%,9%,/,3%,51%,5%,/,/,/,/,/,/,/,
Cc1nc(N2CCCCC2)c2ccsc2n1,-4%,-3%,8%,-4%,-9%,-7%,/,/,/,10*,?,/,/,
